From PubChem BioAssay (EPA / NIEHS)
Values joined by “and” are separate entries in the source; they are usually repeats but may differ in a detail not shown here. Equal entries are not always repeated. Inconclusive results are not listed. Active and inactive are the calls of the source. Rule for the calls, unless noted: active = hit-call score of the fitted dose curve at least 0.9, where 1 is the maximum; inconclusive = response in the unintended direction; inactive = score below 0.9.

Columns and labels:
[1] = CLD_ACTIN_24hr: CellzDirect (CLD) Gene Expression Assay for Baseline Control (Actin) at 24 hours (AID 2283670)
Summary of the method: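 This 24 h qNPA (S1 nuclease protection, chemiluminescence) actin transcript readout in cultured human liver primary cells serves as baseline control. Signal is fitted upward relative to 0.2% DMSO; chemicals tested at multiple concentrations across two donor preparations.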

[2] = read-out: xenobiotic metabolism (CYP1A1), CYP1A1 (gene 1543); experiment: CLD_CYP1A1_24hr: CellzDirect (CLD) Gene Expression Assay for xenobiotic metabolism (CYP1A1) at 24 hours (AID 2283673);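 note: CYP1A1 mRNA level by quantitative nuclease protection with chemiluminescence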
Summary of the method: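 Transcript levels were read at 24 h by qNPA chemiluminescence in human liver primary cells. Cells got daily fresh dosing at multiple concentrations (vehicle 0.2% DMSO). Induction fitted upward against DMSO; phase-contrast cytotoxicity annotated.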

[3] = CCTE_Padilla_ZF_144hpf_TERATOSCORE: (Legacy) CCTE's 144 Hour Post-fertilization zebrafish Assay Teratoscore, Padilla Lab (AID 2283679; active = hit-call score of the fitted dose curve at least 0.9, where 1 is the maximum; inactive = score below 0.9;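 for AC50: zebrafish embryos with chorions exposed by immersion from 6-8 hpf to 5 dpf with daily renewal; teratogenicity score from eye scoring of death hatching and malformations at 144 hpf; higher score means more developmental defects relative to DMSO baseline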)
Summary of the method: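 Larvae scored by eye at 144 hpf for death, hatching and malformations after a day in clean Hanks'. Before that, daily-renewed exposure at 80 uM (0.4% DMSO, 26C) from roughly 6-8 hpf through 5 dpf, 4 embryos per chemical.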

[4] = read-out: Glyceraldehyde-3-phosphate dehydrogenase (Homo sapiens) (UniProt P04406); experiment: CLD_GAPDH_6hr: CellzDirect (CLD) Gene Expression Assay for Baseline Control (Glyceraldehyde 3-phosphate dehydrogenase) at 6 hours (AID 2283681);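 note: active means increased signal relative to DMSO vehicle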
Summary of the method: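 GAPDH baseline-control readout from qNPA (S1 nuclease digestion, probe hybridization, chemiluminescence) in lysates of cultured human hepatocytes harvested 6 h post-dosing. Chemicals tested at multiple concentrations versus 0.2% DMSO vehicle; microscopy-based cytotoxicity flagged yes/no.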

[5] = read-out: HMG-CoA synthase (HMGCS2), HMGCS2 (gene 3158); experiment: CLD_HMGCS2_6hr: CellzDirect (CLD) Gene Expression Assay for HMG-CoA synthase (HMGCS2) at 6 hours (AID 2283682);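 note: actives raise HMGCS2 transcript above the 0.2% DMSO vehicle baseline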
Summary of the method: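 HMGCS2 transcript induction read by quantitative nuclease protection with chemiluminescence, 6 h after dosing of primary human hepatocytes. Baseline was 0.2% DMSO vehicle; phase-contrast morphology gave a yes/no cytotoxicity annotation.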

[6] = read-out: Cytochrome P450 2C19 (Homo sapiens) (UniProt P33261); experiment: CLD_CYP2C19_6hr: CellzDirect (CLD) Gene Expression Assay for xenobiotic metabolism (CYP2C19) at 6 hours (AID 2283678)
Summary of the method: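 CYP2C19 transcript induction was quantified by quantitative nuclease protection assay with chemiluminescent read-out, 6 h after dosing. Cells were primary human hepatocytes from two donor preparations, given fresh dosing solutions daily in 0.2% DMSO vehicle. Activity was relative to DMSO.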

[7] = read-out: Cytochrome P450 3A4 (Homo sapiens) (UniProt P08684); experiment: CLD_CYP3A4_6hr: CellzDirect (CLD) Gene Expression Assay for xenobiotic metabolism (CYP3A4) at 6 hours (AID 2283680)
Summary of the method: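 CYP3A4 mRNA induction, 6 h after dosing of cultured primary human hepatocytes from two donors, read by quantitative nuclease protection (qNPA, chemiluminescence). Vehicle 0.2% DMSO as baseline; morphology-based cytotoxicity annotated yes/no.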

[8] = read-out: ABC Transporter (ABCB11), ABCB11 (gene 8647); experiment: CLD_ABCB11_24hr: CellzDirect (CLD) Gene Expression Assay for ABC Transporter (ABCB11) at 24 hours (AID 2283674; active = hit-call score of the fitted dose curve at least 0.9, where 1 is the maximum; inactive = score below 0.9)
Summary of the method: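 ABCB11 transcript was quantified by qNPA chemiluminescence in cultured human liver hepatocytes 24 hours after dosing. Fresh dosing solutions were applied on consecutive days, against a 0.2% DMSO vehicle. Cytotoxicity was noted by phase-contrast morphology.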

[9] = read-out: glucuronosyltransferase (UGT1A1), UGT1A1 (gene 54658); experiment: CLD_UGT1A1_6hr: CellzDirect (CLD) Gene Expression Assay for glucuronosyltransferase (UGT1A1) at 6 hours (AID 2283672)
Summary of the method: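 UGT1A1 mRNA induction, read by quantitative nuclease protection assay, 6 h after dosing primary human hepatocytes (two donors, 0.2% DMSO vehicle). Gain of signal fitted relative to vehicle.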

[10] = read-out: Cytochrome P450 2B6 (Homo sapiens) (UniProt P20813); experiment: CLD_CYP2B6_6hr: CellzDirect (CLD) Gene Expression Assay for xenobiotic metabolism (CYP2B6) at 6 hours (AID 2283677);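 note: actives raise CYP2B6 transcript above DMSO baseline so AC50 marks an inducer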
Summary of the method: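 CYP2B6 transcript levels, read by chemiluminescent qNPA, were fitted for increase versus DMSO baseline; cultured human liver hepatocytes from two donor preparations were harvested 6 h after exposure to test chemicals at multiple concentrations.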

Measured: AC50

Sequence of Glyceraldehyde-3-phosphate dehydrogenase (Homo sapiens) (P04406 whole entry, looked up): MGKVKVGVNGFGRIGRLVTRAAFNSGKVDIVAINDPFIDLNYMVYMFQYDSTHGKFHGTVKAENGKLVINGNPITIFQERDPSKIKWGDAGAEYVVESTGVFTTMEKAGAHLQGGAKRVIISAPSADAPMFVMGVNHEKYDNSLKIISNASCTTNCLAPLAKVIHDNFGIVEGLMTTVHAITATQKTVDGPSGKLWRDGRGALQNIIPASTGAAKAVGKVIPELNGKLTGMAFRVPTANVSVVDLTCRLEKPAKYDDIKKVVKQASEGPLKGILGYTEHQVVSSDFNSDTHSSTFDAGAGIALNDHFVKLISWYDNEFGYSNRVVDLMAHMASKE
Sequence of Cytochrome P450 2C19 (Homo sapiens) (P33261 whole entry, looked up): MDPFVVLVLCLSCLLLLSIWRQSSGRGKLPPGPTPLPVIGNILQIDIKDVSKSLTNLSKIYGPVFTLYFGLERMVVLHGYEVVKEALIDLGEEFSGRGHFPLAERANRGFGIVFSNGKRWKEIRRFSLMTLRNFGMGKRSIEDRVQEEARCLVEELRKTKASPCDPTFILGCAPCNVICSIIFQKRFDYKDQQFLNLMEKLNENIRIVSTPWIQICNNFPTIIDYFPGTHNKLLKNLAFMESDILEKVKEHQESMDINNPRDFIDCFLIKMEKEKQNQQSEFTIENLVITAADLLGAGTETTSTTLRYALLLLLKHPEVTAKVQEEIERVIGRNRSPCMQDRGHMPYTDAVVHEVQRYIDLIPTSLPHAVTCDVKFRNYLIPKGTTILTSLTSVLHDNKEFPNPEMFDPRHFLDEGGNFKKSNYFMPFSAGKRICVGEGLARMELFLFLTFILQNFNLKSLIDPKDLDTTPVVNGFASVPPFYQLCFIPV
Sequence of Cytochrome P450 3A4 (Homo sapiens) (P08684 whole entry, looked up): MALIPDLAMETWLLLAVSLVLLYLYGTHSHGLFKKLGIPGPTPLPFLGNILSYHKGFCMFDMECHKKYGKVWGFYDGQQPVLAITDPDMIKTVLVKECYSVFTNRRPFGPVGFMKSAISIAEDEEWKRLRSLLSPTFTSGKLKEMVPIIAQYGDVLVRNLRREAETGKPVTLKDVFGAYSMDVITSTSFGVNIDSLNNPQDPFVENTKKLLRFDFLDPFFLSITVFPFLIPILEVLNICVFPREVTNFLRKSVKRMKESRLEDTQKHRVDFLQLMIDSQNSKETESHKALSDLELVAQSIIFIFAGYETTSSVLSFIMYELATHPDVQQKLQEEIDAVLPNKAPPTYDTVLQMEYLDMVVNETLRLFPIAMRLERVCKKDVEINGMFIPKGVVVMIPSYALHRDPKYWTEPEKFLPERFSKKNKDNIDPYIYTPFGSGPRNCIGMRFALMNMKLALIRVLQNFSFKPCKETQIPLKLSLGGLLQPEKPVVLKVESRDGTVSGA

COc1cc(OC)nc(NC(=O)NS(=O)(=O)c2cc(NC=O)ccc2C(=O)N(C)C)n1
inactive: [1] | [2] | [3] | [4] | [5]

CC1(c2ccc(Oc3ccccc3)cc2)OC(=O)N(Nc2ccccc2)C1=O (stereo not given)
active: [2] 3.89 µM | [3] 0.172 µM
inactive: [1] | [6] | [5]

O=C(O)CCCOc1ccc(Cl)cc1Cl
active: [3] 15.6 µM
inactive: [1] | [7] | [4] | [5]

Cc1[nH]c(=O)n(C(C)(C)C)c(=O)c1Cl
active: [2] 7.51 µM
inactive: [1] | [6] | [3] | [7] | [5]

Oc1ccc(Cl)cc1Cc1ccccc1
inactive: [1] | [6] | [4] | [5]
active: [3] 5.12 µM and 9.81 µM and 9.21 µM

[2H]C1([2H])[n+]2ccccc2-c2cccc[n+]2C1([2H])[2H]
inactive: [1] | [8] | [6] | [3] | [4] | [5]

COP(=O)(OC)OC=C(Cl)Cl
active: [3] 53.8 µM
inactive: [1] | [2] | [7] | [4] | [5]

CNC(=O)Oc1ccccc1OC(C)C
inactive: [1] | [2] | [6] | [3] | [7] | [4] | [5]

CNC(=O)CSP(=S)(OC)OC
inactive: [1] | [2] | [6] | [3] | [7] | [4] | [5]

O=C(O)COc1ccc(Cl)cc1Cl
inactive: [1] | [2] | [6] | [3] | [4] | [5]
active: [7] 0.49 µM

CN1CSC(=S)N(C)C1
inactive: [1] | [6] | [4]
active: [2] 3.9 µM | [3] 0.196 µM

CNC(=O)Oc1cccc(N=CN(C)C)c1
inactive: [1] | [6] | [3] | [7] | [4] | [5]

O=S1OCC2C(CO1)C1(Cl)C(Cl)=C(Cl)C2(Cl)C1(Cl)Cl (stereo not given)
inactive: [1] | [9] | [2] | [8] | [4] | [5]
active: [3] 3.4 µM | [7] 9.06 µM

CC[C@H](C)[C@H]1O[C@]2(C=C[C@@H]1C)C[C@@H]1C[C@@H](C/C=C(\C)[C@@H](O[C@H]3C[C@H](OC)[C@@H](O[C@H]4C[C@H](OC)[C@@H](O)[C@H](C)O4)[C@H](C)O3)[C@@H](C)/C=C/C=C3\CO[C@@H]4[C@H](O)C(C)=C[C@@H](C(=O)O1)[C@]34O)O2 (tested in a mixture with another compound)
active: [2] 35.2 µM | [8] 0.467 µM | [3] 0.0449 µM
inactive: [1] | [7] | [4] | [5]

N#CN
inactive: [1] | [8] | [3] | [7] | [4] | [5]

COC(=O)c1ccccc1S(=O)(=O)NC(=O)Nc1nc(C)nc(OC)n1
active: [5] 0.0117 µM
inactive: [1] | [2] | [8] | [10] | [6] | [3] | [4]

O=C(NC(=O)c1c(F)cccc1F)Nc1ccc(OC(F)(F)C(F)OC(F)(F)F)c(Cl)c1 (stereo not given)
inactive: [1] | [2] | [8] | [6] | [3]

CC(C)N(C(=O)COc1nnc(C(F)(F)F)s1)c1ccc(F)cc1
inactive: [1] | [2] | [4]
active: [3] 39.2 µM

Cc1cc(C)nc(NC(=O)NS(=O)(=O)c2ccccc2C(=O)OC2COC2)n1
active: [2] 5.65 µM
inactive: [1] | [8] | [6] | [3] | [7] | [4] | [5]

O=[N+]([O-])/N=C1\NCCN1Cc1ccc(Cl)nc1
inactive: [1] | [2] | [8] | [6] | [3] | [4] | [5]

Oc1cc(Cl)ccc1Oc1ccc(Cl)cc1Cl
active: [3] 1.48 µM and 4.99 µM and 1.9 µM
inactive: [1] | [2] | [4] | [5]

CCS(=O)(=O)c1cccnc1S(=O)(=O)NC(=O)Nc1nc(OC)cc(OC)n1
active: [2] 1.9 µM
inactive: [1] | [8] | [6] | [3] | [7] | [4] | [5]

O=[N+]([O-])c1c(Cl)c(Cl)c(Cl)c(Cl)c1Cl
inactive: [1] | [4]
active: [2] 20 µM | [3] 31.1 µM

COC(=O)c1ccccc1S(=O)(=O)NC(=O)N(C)c1nc(C)nc(OC)n1
inactive: [1] | [2] | [8] | [6] | [3] | [7] | [4]

O=C1c2ccccc2C(=O)N1SC(Cl)(Cl)Cl
inactive: [1] | [2] | [8] | [6] | [4] | [5]
active: [3] 19.3 µM

CCOc1nc(NC)nc(NC(=O)NS(=O)(=O)c2ccccc2C(=O)OC)n1
inactive: [1] | [8] | [3] | [7] | [4] | [5]
active: [2] 7.53 µM

COP(=S)(OC)Oc1ccc([N+](=O)[O-])cc1
active: [2] 4.2 µM | [3] 16.1 µM
inactive: [8] | [7]

O=S(=O)(O)C(F)(F)C(F)(F)C(F)(F)C(F)(F)C(F)(F)C(F)(F)C(F)(F)C(F)(F)F
inactive: [2] | [6]
active: [3] 23.8 µM and 45.6 µM and 7.44 µM | [5] 3.97 µM

CC1(C)C(C=C(Cl)Cl)C1C(=O)OC(C#N)c1ccc(F)c(Oc2ccccc2)c1 (stereo not given)
active: [3] 0.345 µM
inactive: [2] | [6] | [7] | [4]

CCCN(CCOc1c(Cl)cc(Cl)cc1Cl)C(=O)n1ccnc1
active: [2] 1.89 µM | [10] 0.702 µM | [3] 5.63 µM
inactive: [6] | [7] | [4] | [5]

CCc1ccc(C(=O)NN(C(=O)c2cc(C)cc(C)c2)C(C)(C)C)cc1
inactive: [9] | [8] | [3] | [5]
active: [2] 9.97 µM | [10] 2.09 µM | [7] 0.708 µM

COC(=O)c1ccccc1CS(=O)(=O)NC(=O)Nc1nc(OC)cc(OC)n1
active: [2] 32.4 µM
inactive: [9] | [6] | [3] | [5]

CNC(=O)/C=C(\C)OP(=O)(OC)OC
inactive: [2] | [8] | [3] | [5]

N#Cc1c(Cl)c(Cl)c(Cl)c(C#N)c1Cl
inactive: [8] | [6]
active: [10] 20 µM | [3] 0.187 µM

C[C@H]1[C@H](c2ccc(Cl)cc2)SC(=O)N1C(=O)NC1CCCCC1
active: [2] 3.97 µM | [7] 1.9 µM
inactive: [3] | [4]

OCCOc1ccccc1
inactive: [2] | [8] | [6] | [3] | [7] | [4] | [5]

CCC(C)Nc1c([N+](=O)[O-])cc(C(C)(C)C)cc1[N+](=O)[O-] (stereo not given)
active: [7] 1.2 µM
inactive: [2] | [6] | [5]

COP(=S)(OC)Oc1ccc(SC)c(C)c1
inactive: [7]
active: [2] 20 µM | [3] 16.1 µM

CCOCN(C(=O)CCl)c1c(C)cccc1CC
active: [2] 1.99 µM | [3] 15.5 µM | [7] 0.328 µM
inactive: [8] | [6] | [4] | [5]

CC(C)(C)C(O)/C(=C\c1ccc(Cl)cc1Cl)n1cncn1 (stereo not given)
inactive: [4]
active: [2] 6.46 µM | [3] 8.76 µM | [7] 1.89 µM

CCC(C)(C)C(=O)OC1=C(c2ccc(Cl)cc2Cl)C(=O)OC12CCCCC2
inactive: [2] | [6] | [7] | [4]
active: [3] 1.89 µM

ClC1C(Cl)C(Cl)C(Cl)C(Cl)C1Cl (stereo not given)
active: [10] 1.43 µM | [3] 42.6 µM
inactive: [7]

O=C(Nc1ccccc1)Nc1cnns1
inactive: [3] | [7] | [5]
active: [2] 2 µM

CC(C)OC(=O)Nc1cccc(Cl)c1
active: [2] 5.63 µM | [3] 72.3 µM | [7] 12.2 µM

CC(C)(C)C(O)C(Oc1ccc(Cl)cc1)n1cncn1 (stereo not given)
inactive: [4] | [5]
active: [2] 2.22 µM | [3] 52.6 µM and 46.6 µM and 57.3 µM

Clc1ccccc1-c1nnc(-c2ccccc2Cl)nn1
active: [2] 5.94 µM
inactive: [8] | [6] | [3] | [7] | [4] | [5]

CCOC1Oc2ccc(OS(C)(=O)=O)cc2C1(C)C (stereo not given)
inactive: [2] | [3] | [7]

O=C(O)C(F)(F)C(F)(F)C(F)(F)C(F)(F)C(F)(F)C(F)(F)C(F)(F)F
inactive: [2] | [6] | [3] | [4] | [5]

CCC(C)(NC(=O)c1cc(Cl)c(C)c(Cl)c1)C(=O)CCl (stereo not given)
inactive: [2] | [7]
active: [3] 5.78 µM

C#CCN1C(=O)COc2cc(F)c(N3C(=O)C4=C(CCCC4)C3=O)cc21
inactive: [8] | [6] | [7]
active: [10] 0.301 µM | [3] 4.15 µM

CCN(CC)C(=O)SCc1ccc(Cl)cc1
active: [3] 23.4 µM | [7] 20 µM
inactive: [2] | [6] | [5]

CCCN(CCC)c1c([N+](=O)[O-])cc(C(F)(F)F)cc1[N+](=O)[O-]
active: [2] 8.5 µM | [3] 0.601 µM
inactive: [7]

COc1nn(CSP(=S)(OC)OC)c(=O)s1
active: [2] 4.39 µM | [3] 18.2 µM
inactive: [8] | [6] | [7]
